# Laboratory results from PubChem BioAssay AID1159580 (chemical genetic matrix, 2015).
# About 2,000 (36%) of roughly 5,500 compounds were called active. Another 18% or so got no clear call; they are omitted. The list shows a part of the results. Values without a mark were called inactive. No stated cut-off is given here; in the data, active means normalized growth mostly below about 0.91 (no sharp cut-off); inconclusive means no clear call, values can overlap the other calls; inactive means mostly above about 0.92.
# Assay: chemical genetic growth profiling, strain panel (AID 1159580);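 further: tested at 20 µM; growth read once vehicle control cultures reached saturation at 30 °C; 1 = growth at the plate median or of vehicle wells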
# Settings: S. cerevisiae deletion strains, growth OD
# [1] = locus YAL013W, strain DEP1, stronger effect = lower value
# [2] = locus YBR229C, strain ROT2, stronger effect = lower value
# [3] = locus YDL101C, strain DUN1, stronger effect = lower value
# [4] = locus YDL134C, strain PPH21, stronger effect = lower value
# [5] = locus YDR150W, strain NUM1, stronger effect = lower value
# [6] = locus YEL061C, strain CIN8, stronger effect = lower value
# [7] = locus YGR078C, strain PAC10, stronger effect = lower value
# [8] = locus YHR030C, strain SLT2, stronger effect = lower value
# [9] = locus YHR087W, strain rtc3, stronger effect = lower value
# [10] = locus YJL187C, strain SWE1, stronger effect = lower value
# [11] = locus YJR043C, strain POL32, stronger effect = lower value
# [12] = locus YJR075W, strain HOC1, stronger effect = lower value
# [13] = locus YLR039C, strain RIC1, stronger effect = lower value
# [14] = locus YLR058C, strain SHM2 (second series), stronger effect = lower value
# [15] = locus YLR085C, strain ARP6, stronger effect = lower value
# [16] = locus YLR262C, strain YPT6, stronger effect = lower value
# [17] = locus YML094W, strain GIM5, stronger effect = lower value
# [18] = locus YMR219W, strain ESC1, stronger effect = lower value
# [19] = locus YMR263W, strain SAP30, stronger effect = lower value
# [20] = locus YNL153C, strain GIM3, stronger effect = lower value
# [21] = locus YNL298W, strain CLA4 (second series), stronger effect = lower value
# [22] = locus YNL322C, strain KRE1, stronger effect = lower value
# [23] = locus YNR030W, strain Alg12, stronger effect = lower value
# [24] = locus YPL055C, strain LGE1, stronger effect = lower value
# [25] = locus YPL241C, strain CIN2, stronger effect = lower value
# [26] = locus YPR135W, strain CTF4, stronger effect = lower value
smiles,measurement,setting,value
O=C1C2C3C=CC(C3)C2C(=O)N1c1ccc(F)c(F)c1 (stereo unspecified),normalized growth,[1],1.01
same,normalized growth,[2],1.03
same,normalized growth,"locus YCL061C, strain MRC1, stronger effect = lower value",0.986
same,normalized growth,[3],0.993
same,normalized growth,[4],0.999
same,normalized growth,[5],0.997
same,normalized growth,[6],1.03
same,normalized growth,[7],0.994
same,normalized growth,[8],1.01
same,normalized growth,[9],0.995
same,normalized growth,[10],1.01
same,normalized growth,[11],0.957
same,normalized growth,[12],1.01
same,normalized growth,"locus YKL190W, strain CNB1, stronger effect = lower value",0.99
same,normalized growth,[13],0.995
same,normalized growth,[14],0.981
same,normalized growth,[15],1.06
same,normalized growth,[16],0.992
same,normalized growth,[17],1.01
same,normalized growth,[18],1
same,normalized growth,[19],1
same,normalized growth,[20],0.983
same,normalized growth,[21],0.982
same,normalized growth,[22],1.02
same,normalized growth,[23],1.02
same,normalized growth,[24],1.06
same,normalized growth,[25],0.994
same,normalized growth,[26],0.975
CC1=CC(=O)N(c2ccc(F)c(Cl)c2)C1=O,normalized growth,"locus YAR019C, strain CDC15, stronger effect = lower value",0.966
same,normalized growth,"locus YBL105C, strain PKC1, stronger effect = lower value",0.974
same,normalized growth,"locus YBR135W, strain CKS1, stronger effect = lower value",0.964
same,normalized growth,"locus YBR136W, strain MEC1, stronger effect = lower value",0.971
same,normalized growth,"locus YBR160W, strain CDC28, stronger effect = lower value",0.975
same,normalized growth,"locus YDL017W, strain CDC7, stronger effect = lower value",0.966
same,normalized growth,"locus YDL028C, strain MPS1, stronger effect = lower value",0.976
same,normalized growth,[3],0.76 (active)
same,normalized growth,"locus YDL108W, strain KIN28, stronger effect = lower value",0.979
same,normalized growth,"locus YDL132W, strain cdc53, stronger effect = lower value",0.986
same,normalized growth,"locus YDL214C, strain PRR2, stronger effect = lower value",0.345 (active)
same,normalized growth,"locus YDR052C, strain DBF4, stronger effect = lower value",0.978
same,normalized growth,"locus YDR054C, strain cdc34, stronger effect = lower value",0.983
same,normalized growth,"locus YDR226W, strain ADK1, stronger effect = lower value",0.97
same,normalized growth,"locus YDR477W, strain SNF1, stronger effect = lower value",0.376 (active)
same,normalized growth,"locus YER123W, strain YCK3, stronger effect = lower value",0.243 (active)
same,normalized growth,"locus YER133W, strain GLC7, stronger effect = lower value",0.371 (active)
same,normalized growth,"locus YFL009W, strain cdc4, stronger effect = lower value",0.974
same,normalized growth,"locus YFL029C, strain CAK1, stronger effect = lower value",0.96
same,normalized growth,"locus YFR003C, strain YPI1, stronger effect = lower value",0.975
same,normalized growth,"locus YFR019W, strain FAB1, stronger effect = lower value",0.443 (active)
same,normalized growth,"locus YFR028C, strain CDC14, stronger effect = lower value",0.967
same,normalized growth,"locus YGR040W, strain KSS1, stronger effect = lower value",0.461 (active)
same,normalized growth,"locus YGR052W, strain FMP48, stronger effect = lower value",0.387 (active)
same,normalized growth,"locus YGR092W, strain DBF2, stronger effect = lower value",0.335 (active)
same,normalized growth,[8],0.173 (active)
same,normalized growth,"locus YHR079C, strain IRE1, stronger effect = lower value",0.195 (active)
same,normalized growth,"locus YHR082C, strain KSP1, stronger effect = lower value",0.235 (active)
same,normalized growth,"locus YHR205W, strain SCH9, stronger effect = lower value",0.395 (active)
same,normalized growth,"locus YIL147C, strain SLN1, stronger effect = lower value",0.975
same,normalized growth,"locus YJL095W, strain BCK1, stronger effect = lower value",0.168 (active)
same,normalized growth,"locus YJL128C, strain PBS2, stronger effect = lower value",0.953
same,normalized growth,"locus YJL157C, strain FAR1, stronger effect = lower value",0.377 (active)
same,normalized growth,"locus YJR016C, strain ILV3, stronger effect = lower value",0.987
same,normalized growth,"locus YJR066W, strain TOR1 (second series), stronger effect = lower value",0.219 (active)
same,normalized growth,"locus YJR066W, strain TOR1, stronger effect = lower value",0.166 (active)
same,normalized growth,"locus YKL048C, strain ELM1, stronger effect = lower value",0.474 (active)
same,normalized growth,"locus YKL067W, strain YNK1, stronger effect = lower value",0.347 (active)
same,normalized growth,"locus YKL101W, strain HSL1, stronger effect = lower value",0.386 (active)
same,normalized growth,"locus YKL193C, strain SDS22, stronger effect = lower value",0.974
same,normalized growth,"locus YKL203C, strain TOR2, stronger effect = lower value",0.506 (active)
same,normalized growth,"locus YLR113W, strain HOG1, stronger effect = lower value",0.335 (active)
same,normalized growth,"locus YLR133W, strain CKI1, stronger effect = lower value",0.457 (active)
same,normalized growth,"locus YLR403W, strain SFP1, stronger effect = lower value",0.404 (active)
same,normalized growth,"locus YML070W, strain DAK1, stronger effect = lower value",0.274 (active)
same,normalized growth,"locus YMR001C, strain CDC5, stronger effect = lower value",0.962
same,normalized growth,"locus YMR205C, strain PFK2 (second series), stronger effect = lower value",0.407 (active)
same,normalized growth,"locus YMR277W, strain FCP1, stronger effect = lower value",0.973
same,normalized growth,"locus YNL006W, strain LST8, stronger effect = lower value",0.982
same,normalized growth,"locus YNL020C, strain ARK1, stronger effect = lower value",0.477 (active)
same,normalized growth,"locus YNL161W, strain CBK1, stronger effect = lower value",0.963
same,normalized growth,"locus YNL183C, strain NPR1, stronger effect = lower value",0.156 (active)
same,normalized growth,"locus YNL207W, strain RIO2, stronger effect = lower value",0.973
same,normalized growth,"locus YNL222W, strain SSU72, stronger effect = lower value",0.973
same,normalized growth,"locus YNL307C, strain MCK1 (second series), stronger effect = lower value",0.34 (active)
same,normalized growth,"locus YOL078W, strain AVO1, stronger effect = lower value",0.966
same,normalized growth,"locus YOL136C, strain PFK27, stronger effect = lower value",0.335 (active)
same,normalized growth,"locus YOR061W, strain CKA2, stronger effect = lower value",0.549 (active)
same,normalized growth,"locus YOR119C, strain RIO1, stronger effect = lower value",0.524 (active)
same,normalized growth,"locus YOR231W, strain MKK1, stronger effect = lower value",0.225 (active)
same,normalized growth,"locus YOR329C, strain SCD5, stronger effect = lower value",0.98
same,normalized growth,"locus YPL031C, strain PHO85, stronger effect = lower value",0.233 (active)
same,normalized growth,"locus YPL153C, strain RAD53, stronger effect = lower value",0.398 (active)
same,normalized growth,"locus YPL204W, strain HRR25, stronger effect = lower value",0.455 (active)
same,normalized growth,"locus YPL209C, strain IPL1, stronger effect = lower value",0.964
same,normalized growth,"locus YPL256C, strain CLN2, stronger effect = lower value",0.206 (active)
same,normalized growth,"locus YPR025C, strain CCL1, stronger effect = lower value",0.97
same,normalized growth,"locus YPR106W, strain ISR1, stronger effect = lower value",0.974
same,normalized growth,"locus YPR111W, strain DBF20, stronger effect = lower value",0.976
same,normalized growth,"strain NNK1, stronger effect = lower value",0.973
same,normalized growth,"strain TSCII, stronger effect = lower value",0.966
O=C1CSCC(=O)N1c1ccc(F)c(Cl)c1,normalized growth,[1],0.993
same,normalized growth,[2],0.994
same,normalized growth,[3],1
same,normalized growth,[4],0.99
same,normalized growth,[5],0.935
same,normalized growth,[6],0.984
same,normalized growth,[7],0.994
same,normalized growth,"locus YGR229C, strain SMI1, stronger effect = lower value",0.985
same,normalized growth,[8],0.996
same,normalized growth,[9],0.981
same,normalized growth,[10],1
same,normalized growth,[11],0.925
same,normalized growth,[12],0.989
same,normalized growth,[13],1.02
same,normalized growth,[14],1
same,normalized growth,[15],0.978
same,normalized growth,[16],0.995
same,normalized growth,[17],0.992
same,normalized growth,[18],1
same,normalized growth,[19],0.994
same,normalized growth,[20],0.997
same,normalized growth,[21],0.998
same,normalized growth,[22],0.979
same,normalized growth,[23],0.281 (active)
same,normalized growth,[24],0.97
same,normalized growth,[25],0.378 (active)
same,normalized growth,[26],1
